tim10-1 inh – inhibits growth of tim10-1 mutant yeast. S. cerevisiae tim10-1 ts strain growth, BacTiter-Glo, 24 h. inhibition, % at 20 µM. 2.2% of 330,000 active. AID 463190;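 active = inhibition of at least 40%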;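 note: mutant grown at 25 °C; 0% = DMSO wells with yeast and 100% = wells holding no yeast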
TIM10 inh – TIM10 yeast growth inhibition. S. cerevisiae TIM10 strain growth, BacTiter-Glo luminescence, 24 h. inhibition, % at 10 µM. 1.4% of 330,000 active. AID 463195;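 active = inhibition of 40% or more at the single tested concentration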;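 note: wild-type TIM10 isogenic control strain grown at permissive 25 °C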
Mot1-301 SUMO – SUMOylation pathway inhibition by Mot1-301 growth rescue; S. cerevisiae Mot1-301 growth rescue, ATP luminescence, 38.5C; percent above DMSO median, 100 means doubled; growth rescue, % at 18.8 µM; 1% of 320,000 active;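 active = every valid replicate shows activation above 250% relative to neutral control wells; inactive = the rest, any valid replicate at or below 250%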;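 note: OY570 slx delta 5 strain wells were the positive control but not used for scaling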
PfHsp90 set2 – inhibits growth of yeast expressing Plasmodium falciparum Hsp90; S. cerevisiae expressing PfHsp90, BacTiter-Glo ATP, 48 h; yeast lacking PDR1 and PDR3 efflux regulators; inhibition, % at 9.4 µM; 0.32% of 310,000 active; AID 504621;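 active = every replicate shows inhibition above about 80%, whatever the replicate mean, limit read from the data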;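 note: 0% = DMSO neutral controls and 100% = 20 µM radicicol positive controls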
tim23-1 inh – inhibits growth of tim23-1 mutant yeast | S. cerevisiae tim23-1 growth, BacTiter-Glo luminescence, 24 h | inhibition, % at 20 µM | 1.3% of 330,000 active | AID 463212;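 active = growth inhibition of the mutant yeast at or above 50%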;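 note: temperature-sensitive mutant grown at 25 °C; plate controls were DMSO-treated mutant yeast for no effect and medium wells lacking yeast for full effect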
TIM10 conf – TIM10 yeast growth inhibition, confirmed | 63% of 4,600 active | AID 463215 | shares compounds with TIM10 inh | inhibition, % at 10 µM | S. cerevisiae tim10 strain growth, BacTiter-Glo luminescence, 24 h;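 active = inhibition of yeast growth at or above a set limit in either of two replicates at 10 µM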;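 note: this counterscreen used the strain with wild-type TIM10; 0% = yeast with DMSO and 100% = medium wells lacking yeast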
* marks the source's active call; other numbers are inactive results; x = no result shown. Hits are enriched below; roughly 4.4% of the tested compounds scored in any of these assays.

SMILES | tim10-1 inh | TIM10 inh | Mot1-301 SUMO | PfHsp90 set2 | tim23-1 inh | TIM10 conf
O=[N+]([O-])c1ccc(Sc2cccc3cccnc23)cc1 | 15 | 17 | 8 | -29 | 23 | x
CCc1ccc(N=CC23c4ccccc4C(c4ccccc42)C2C(=O)N(c4ccc(OC)cc4)C(=O)C23)cc1 (stereo unspecified) | 39 | 64* | 222 | -22 | 49 | 48*
O=C(c1ccc([N+](=O)[O-])o1)N1CCN(c2nc3ccc(F)cc3s2)CC1 | 3 | 40* | -40 | x | -41 | 81*
CCC(C)NC(=O)COc1ccc(OCc2ccccc2)cc1 (stereo unspecified) | 26 | 42* | x | -46 | 13 | 34*
O=C1c2ccccc2C(=O)C1c1ccnc2ccccc12 | 20 | 49* | 46 | 9 | 25 | 39*
O=C(Cn1cnc2ccccc2c1=O)c1ccc2c(c1)OCCO2 | 26 | 45* | 237 | -15 | 50 | 34*
CC(Oc1ccc(Br)cc1)C(=O)NNC(=O)CCN1CCN(c2ccccc2)CC1 (stereo unspecified) | -5 | 6 | -11 | 10 | -12 | x
O=C(Nc1ccc2c(c1)nc1n2CCSC1)c1ccccc1 | 39 | 66* | -25 | -1 | 40 | 67*
CCSc1sccc1C1C(C#N)=C(N)N(c2cccnc2)C2=C1C(=O)CC(C)(C)C2 (stereo unspecified) | 31 | 3 | 49 | -1 | 21 | x
COc1ccc(C(=O)c2ccc(OC)c3cccc(O)c23)cc1OC | 31 | 44* | -7 | -24 | 36 | 27
Cc1c(CN2CCC(CO)(CCOc3ccccc3)CC2)[nH]c2c(Cl)cccc12 | -40 | 44* | -18 | 5 | -22 | 16
CCCCCCC(=O)Nc1nc(C)c(-c2csc(Nc3ccc(Cl)cc3)n2)s1 | 39 | 23 | -11 | -3 | 24 | x
CCOC(=O)c1ccc(NC(=O)CCS(=O)(=O)c2ccc(Br)s2)cc1 | 39 | 44* | -1 | x | 26 | 18
NNc1nc2c(-c3ccc(Cl)cc3)nnn2c2ccccc12 | 22 | 69* | 0 | 24 | 21 | 70*
CCOC(=O)c1cc2cc3ccccc3cc2[nH]1 | 32 | 43* | 146 | -25 | 45 | 12
Cc1ccc(NC(=S)NCCC(c2ccccc2)c2ccccc2)c(C)c1 | 20 | 49* | -13 | -44 | 20 | 33*
COc1ccc(C2=NN(C(N)=S)C(c3ccccc3)C2)cc1 (stereo unspecified) | 31 | 41* | -11 | 9 | 33 | 26
O=C(c1ccc(F)cc1)C1CCN(C(=O)c2c(F)cccc2F)CC1 | 8 | -1 | -5 | -3 | 29 | x
CN(C)S(=O)(=O)c1cccc(NC(=O)CO/N=C(\N)c2ccccc2)c1 | 16 | 3 | 14 | -3 | 4 | x
CSc1ccc(S(=O)(=O)Nc2ccc3c4c(cccc24)CC3)cc1 | 30 | 42* | -16 | x | 45 | 20
CCCCn1c(N)c(N(CCOC)C(=O)COC(=O)C(C)(C)Oc2ccc(Cl)cc2)c(=O)[nH]c1=O | -6 | 9 | 18 | 21 | -8 | x
COc1ccc(NC(=O)Nc2ccc3c(c2)C(=O)N([C@@H](C)CO)C[C@@H](C)[C@@H](CN(C)S(=O)(=O)c2cn(C)cn2)O3)cc1 | 12 | 0 | x | -9 | 8 | x
CC(C)(C)C1CCc2c(C(=O)NNC(=O)/C=C/C(=O)O)csc2C1 (stereo unspecified) | 3 | 10 | 20 | 5 | -2 | x
CC(=O)N/N=C/c1ccccc1OCCOc1cccc(C)c1 | 10 | 47* | 49 | -11 | 49 | 34*
Cc1ccc(S(=O)(=O)c2nc(Nc3nccs3)sc2Cl)cc1 | 29 | 48* | 17 | x | 18 | 29
SMILES | tim10-1 inh | TIM10 inh | Mot1-301 SUMO | PfHsp90 set2 | tim23-1 inh | TIM10 conf
CC(C)(C)C(CCl)C(=O)NN=C(c1ccccc1)c1ccccc1 (stereo unspecified) | -6 | -4 | -11 | -12 | 12 | x
O=C(NC1CCCCC1)C(c1ccccc1)N1CCC2(CC1)OCCO2 (stereo unspecified) | 16 | 22 | 2 | -17 | 8 | x
CCOC(=O)C1=C(C)N(C)C(=S)NC1c1ccccc1Cl (stereo unspecified) | 8 | 21 | x | 26 | 17 | x
CC(C)c1ccc(C(=O)NCCCN2CCOCC2)cc1 | 0 | -5 | 11 | 12 | -11 | x
O=C(c1cnn2c1NC(c1ccc(Br)cc1)CC2C(F)(F)F)N1CCN(C23CC4CC(CC(C4)C2)C3)CC1 (stereo unspecified) | 35 | 42* | -25 | x | 41 | 14
N/C(=N\OC(=O)c1ccc2c(c1)OCO2)c1ccc(Cl)cc1 | 33 | 48* | -9 | 16 | 47 | 46*
CCOc1ccc(CCNC(=O)CN2C(=O)c3cccnc3Oc3ccc(Cl)cc32)cc1 | -5 | 7 | -11 | -12 | 15 | x
Cc1csc(NC(=O)CN2C(=O)COc3ccc(Cl)cc32)n1 | 34 | 3 | -17 | x | 19 | x

High-throughput results: PubChem BioAssay, several laboratories
